PubChem BioAssay AID1159580 (chemical genetic matrix, 2015)
Screen size: about 5,500 compounds; about 2,000 (36%) were called active. Another 18% or so got no clear call; they are omitted. Cut-off read from the data, not from the text of the source: active = normalized growth mostly below about 0.91 (no sharp cut-off); inconclusive = no clear call, values can overlap the other calls; inactive = mostly above about 0.92. Some of the results follow.

Assay: chemical genetic growth profiling, strain panel (AID 1159580);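 note: tested at 20 µM; growth read once vehicle control cultures reached saturation at 30 °C; 1 = growth at the plate median or of vehicle wells; lower values mean less growth of the strain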
Conditions: S. cerevisiae deletion strains, growth OD

Measured: normalized growth

Cn1cnc(CCN)c1
inactive: locus YAL013W, strain DEP1, active compounds read low 1.01 | locus YAL040C, strain CLN3, active compounds read low 0.999 | locus YCL061C, strain MRC1 (second series), active compounds read low 0.995 | locus YDR363W, strain ESC2, active compounds read low 0.979 | locus YER002W, strain NOP16, active compounds read low 0.98 | locus YGR078C, strain PAC10, active compounds read low 1.01 | locus YGR229C, strain SMI1, active compounds read low 1.01 | locus YJR075W, strain HOC1, active compounds read low 1.01 | locus YMR263W, strain SAP30, active compounds read low 1 | locus YNL153C, strain GIM3, active compounds read low 1 | locus YNL175C, strain NOP13, active compounds read low 0.986 | locus YNL197C, strain WHI3, active compounds read low 0.992 | locus YNL224C, strain SQS1, active compounds read low 0.983 | locus YNL322C, strain KRE1, active compounds read low 1.01 | locus YOR083W, strain WHI5 (second series), active compounds read low 0.99
